Data on 36 compounds can be found in ChEMBL document CHEMBL1157539, “Thousands of chemical starting points for antimalarial lead identification” (Nature, 2010).

This test deals with Plasmodium falciparum. As to the kind of experiment: GSK_TCMDC: Inhibition of Plasmodium falciparum Dd2 in whole red blood cells, using parasite LDH activity as an index of growth. Test compounds present at 2uM. It is filed as functional.
In turn, `Cc1ccc2cc(NCCCCCCCCON3C(N)=NC(N)=NC34CCCCC4)ccc2n1` came in with an Inhibition of 80%.

Regarding `O=C(/C=C/c1ccc(Cl)c(Cl)c1)NCCCCCN1CCC(NC(=O)Nc2ccc(C(F)(F)F)cc2)C1` (stereo unspecified), the Inhibition is 6%.

For `O=C(Nc1cccc(-c2nn3ccccc3c2-c2ccnc(Nc3ccc(NCCCN4CCOCC4)c(F)c3)n2)c1)c1c(F)cccc1F`, the Inhibition is 97%.

Compound `COc1ccc(CCNC(=O)c2ccccc2O)cc1-c1ccc(C(C)(C)C)cc1` showed an Inhibition of 96%.

`CCN(CCCN1CCCC1)c1cc(C)nc(Nc2ccc(Cl)cc2)n1.O=C(O)C(=O)O` had an Inhibition of 12%.

`CS(=O)(=O)CCNc1cc(N2CCc3ncnc(Nc4ccc(OCc5cccc(F)c5)c(Cl)c4)c3C2)ncn1` gave an Inhibition of 50%.

Turning to `NS(=O)(=O)c1ccc(CNC(=O)c2cnc3c(O)cccc3c2Nc2cccc(NC(=O)c3ccc(Cl)c(Cl)c3)c2)cc1.O=C(O)C(F)(F)F`, the Inhibition amounted to 35%.

In the case of `O=C(Nc1ccccc1)N(Cc1cccc(-c2ccc(CNC3CCCC3)cc2)c1)C1CCN(Cc2ccccc2)CC1.O=C(O)C(F)(F)F`, the Inhibition was found to be 96%.

For `Cc1cc(F)ccc1Oc1nc(Nc2ccc(N3CCOCC3)c(F)c2)nc2c1S(=O)(=O)CCC2.Cl`, the Inhibition amounted to 98%.

The compound `O=C(CCc1c[nH]cn1)Nc1cccc(-c2ccc(-c3nc4cc(F)ccc4[nH]3)s2)c1` showed an Inhibition of 69%.

For `O=C(Nc1ccc(F)cc1F)NC1CCN(CCCCCNC(=O)C2CC2c2ccc(Cl)c(Cl)c2)CC1` (stereo unspecified), the Inhibition amounted to 32%.

For `Cc1ccccc1C(=O)NC(NC(=S)Nc1ccc([N+](=O)[O-])cc1)C(Cl)(Cl)Cl` (stereo unspecified), the Inhibition is listed as 39%.

`CCN1CCN(c2cc(C)c3cc(NC(=O)c4cncc(Br)c4)ccc3n2)CC1` registered an Inhibition of 63%.

For `COc1ccc(-c2nc3c(N)nc(N)nc3nc2C(C)C)cc1`, the Inhibition is reported as 0%.

For the compound `COc1c(C2CCN(CCCCNC(=O)c3cc(-c4ccc(Cl)cc4)sc3C)CC2)ccc2c1CCCC2`, the Inhibition is 65%.

Turning to `O=C(/C=C/c1ccc(Cl)c(Cl)c1)N1CCN(C(=O)Nc2cccc(C(F)(F)F)c2)CC1`, the Inhibition is recorded as 100%.

As to `O=C(O)C(F)(F)F.O=c1ccc2ccc(F)c3c2n1CC3CN1CCC(NCc2ccc(-c3cccc(Cl)c3)nc2)CC1` (stereo unspecified), the Inhibition is on record as 33%.

With `Cc1[nH]cnc1Cc1ccc2c(c1O)c1ccccc1n2C`, the Inhibition is listed as 16%.

The compound `COc1ccc2nccc([C@@H](O)CN3CCC(NC(=O)/C=C/c4ccc5cc(C)[nH]c5c4)CC3)c2c1` returned an Inhibition of 93%.

Consider `Cc1cc(NC2CCN(CC3CCCCC3)CC2)nc(Nc2ccccc2Cl)n1`, for which the Inhibition stood at 31%.

The compound `CC12CN3CC(C)(CN(C1)C3c1cc(Br)ccc1O)C2O` (stereo unspecified) registered an Inhibition of 2%.

`CC(C)c1ccc(C=CC(=O)N2CCC(CCN3CCC(c4c[nH]c5ccccc45)CC3)CC2)cc1` displayed an Inhibition of 11%.

For the compound `O=C(NCc1cccs1)[C@H](Cc1ccccc1)Nc1ccnc(NCC2CCCCC2)n1.O=C(O)C(F)(F)F`, the Inhibition was found to be 67%.

For `COc1ccc(CCN(C)CCOc2ccc(NC(=O)c3cc(SC)cc4c(=O)c5ccccc5[nH]c34)cc2)cc1OC`, the Inhibition was 44%.

For `COc1cccc(OC(C)(C)c2nc(N[C@@H](C)c3ccccc3)c3cn[nH]c3n2)c1`, the Inhibition was 69%.

Regarding `CCCCCN1CCCN(Cc2cccc(NC(=O)c3ccc(Cl)c(Cl)c3)c2)CC1.O=C(O)C(F)(F)F`, the Inhibition is on record as 28%.

Turning to `O=C(Nc1cccc(-c2ccc(-c3nc4ccccc4[nH]3)cc2)c1)Nc1ccc2c(c1)OCO2`, the Inhibition amounted to 8%.

`O=C(O)C(F)(F)F.Oc1ccc(CCCNc2nc(NCc3ccccc3-c3ccccc3)nc(N3CCNCC3)n2)cc1` displayed an Inhibition of 48%.

In turn, `FC(F)(F)c1ccc2[nH]c(-c3ccc(-c4cccc(CNCc5ccccc5)c4)cc3)nc2c1.O=C(O)C(F)(F)F` displayed an Inhibition of 43%.

Regarding `Cc1cccc2nc(-c3ccc(-c4ccc(CNCCNC(=O)c5ccnn5C)cc4)cc3)[nH]c12.O=C(O)C(F)(F)F`, the Inhibition turned out to be 98%.

Turning to `Cc1cc(NCCc2ccccc2)nc(N/C(=N/CC(=O)OC(C)(C)C)Nc2ccc(C(F)(F)F)cc2)n1.I`, the Inhibition is listed as 97%.

In the case of `CCCCOc1ccccc1C(=O)NCc1csc(-c2ccccc2)n1`, the Inhibition is 91%.

`COc1ccc2[nH]c(C(=O)Nc3cccc(-c4ccc(CN(C)C)cc4)c3)cc2c1` had an Inhibition of 34%.

In turn, `COc1cccc(CN2CCCN(Cc3cccc(NC(=O)c4cc5ccccc5s4)c3)CC2)c1.O=C(O)C(F)(F)F` gave an Inhibition of 16%.

`CC(C)Sc1nc2c(c(=O)n1Cc1ccco1)C1(CCCC1)Cc1ccccc1-2` had an Inhibition of 10%.

`Cc1nnsc1C(=O)Nc1cccc(-c2ccc(-c3nc4cccc(C)c4[nH]3)s2)c1` displayed an Inhibition of 44%.
